Screening results from PubChem.
SKN-1 block: suppressors of acrylamide-induced Pgst-4::GFP reporter in worms, primary screen, SKN-1 inhibitor project, whole organism, uHTS, GFP/RFP fluorescence ratio, strain VP596 | C. elegans VP596 Pgst-4::GFP/RFP ratio, 24 h | inhibition, % at 21.8 µM | 0.49% of 360,000 active;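 active = interference check ratio from 0.5 to 1.5 plus GFP to RFP signal ratio inhibition reaching or exceeding a fixed threshold, cut at about 30% in these data, passing the limit was not always enough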
hiPSC survival: enhancers of single-cell hiPSC survival, primary screen, ATPlite luminescence. 100% = ROCK inhibitor wells, 0% = DMSO. survival enhancement, % at 20 µM. 0.044% of 360,000 active; in the data active = survival enhancement above about 18%;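 note: cells exposed to compounds for 16 hours before the ATP read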
CRFBP-R2 block: antagonists of CRF-BP/CRF-R2 complex, primary screen, cell-based, HEK293, calcium dye fluorescence, uHTS; CRF-induced calcium fluorescence; inhibition, % at 11.8 µM; 0.59% of 350,000 active; AID 588475, 2011;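 active = inhibition of the ligand-induced calcium signal above about 50% at the single tested concentration, limit read from the data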
CRFBP-R2 agonist: agonists of CRF-BP/CRF-R2 complex, primary screen, cell-based, HEK293, calcium dye fluorescence, uHTS; activation, % at 13.2 µM; AID 588473, 2011; calcium dye fluorescence (FLIPR); percent of saturating CRF peptide response; 0.46% of 350,000 active;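 active = activation of at least 50%, plus an integration ratio under a set limit after plate pattern correction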
Cardio protect: cardioprotection against H2O2-induced cell death, primary screen, uHTS, H9c2 cells, ATPLite luminescence. AID 588492, 2011. H9c2 cardiomyocytes, H2O2 injury protection, 2 h. 0.63% of 360,000 active. protection from H2O2 cell death, % at 20 µM;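 active = compounds giving at least 50% protection of heart cells from peroxide-induced death in the single-dose screen, raw or plate-pattern-corrected value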
TAG inh: inhibitors of triacylglycerol accumulation, primary screen, cell-based, uHTS, fluorescence, H9c2 | H9c2 cells, Nile Red lipid (TAG) fluorescence; cells loaded with 200 µM oleic acid | inhibition, % at 12.5 µM | 0.66% of 230,000 active;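 active = pattern-corrected inhibition of lipid staining of at least 50% with the nuclear-stain viability signal not falling by more than 50%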
Each line names hits and unclear results; the compound was inactive in the other large screens. This is a sample that favours compounds with a hit; in the whole collection about 2.5% have one here.

Cc1ccc(C(C(=O)NCc2ccccc2)N(Cc2ccco2)C(=O)c2snc(C(N)=O)c2N)o1 (stereo not drawn)	Cardio protect 61.3 (no result: TAG inh)
CCN(CC)CCNS(=O)(=O)c1ccc2[nH]cc(C(=O)O)c(=O)c2c1	none (no result: TAG inh)
COc1ccccc1-c1sc2cc3c(cc2c1-c1ccc(OCCN2CCCCC2)cc1)OCO3	TAG inh 62.7
CCCN1C(=O)/C(=C/c2ccncc2)SC1=S	none (no result: TAG inh)
COc1cc(NC(=O)c2ccc(-c3cccnc3)c3ccoc23)cc(OC)c1OC	none (no result: CRFBP-R2 block, CRFBP-R2 agonist)
CN(C)CCNC(=O)c1coc(=O)c(Br)c1	none
Cc1cccc(S(=O)(=O)c2c(N)n(Cc3ccco3)c3nc4ccccc4nc23)c1	CRFBP-R2 agonist 97
O=C(O)CCNc1nc(-c2ccccc2)c2cc(Br)ccc2n1	CRFBP-R2 agonist 96 (no result: TAG inh)
COc1ccc(CCN2C(=O)CC(Cc3ccccc3)C2=O)cc1OC (stereo not drawn)	CRFBP-R2 block 79.5
CCSc1ncc(/C=N/Nc2ccc(Cl)cc2)n1C	none
Cc1ccccc1C(c1ncccc1C)N(C)C(=O)C1CCN(CCOc2ccc(Cl)cc2Cl)CC1 (stereo not drawn)	none (no result: CRFBP-R2 block, CRFBP-R2 agonist)
CCN(c1ccccc1)S(=O)(=O)c1cc(NC(=O)Nc2ccccc2C#N)ccc1Cl	none (no result: TAG inh)
CCOCc1cc(CN2CCCC(CNC(=O)c3ccco3)C2)ccc1OC (stereo not drawn)	CRFBP-R2 block 76.3 (no result: TAG inh)
COc1cccc2sc(Nc3nc(-c4ccncc4)cs3)nc12	TAG inh 57.5
COC(=O)C[C@@H]1C[C@@H]2c3cc(NS(=O)(=O)c4ccccc4)ccc3O[C@@H]2[C@@H](CO)O1	none
CC(C)(C)NC(=O)C1C(c2ccccc2)=Nc2ccccc2N1C(=O)c1ccc(C(F)(F)F)cc1 (stereo not drawn)	none (no result: hiPSC survival, CRFBP-R2 block, CRFBP-R2 agonist, Cardio protect, TAG inh)
Clc1ccc(Nc2ncnc3c2cnn3-c2ccccc2)cc1	SKN-1 block 37.5
CC(=O)Cn1nnc2sc3c(c2c1=O)CCC(C(C)(C)C)C3 (stereo not drawn)	none
COC(=O)CCC(=O)OC1(C)C(=O)C=C2C=C(c3ccsc3)OC=C2C1=O (stereo not drawn)	none
O=C(NCc1ccccc1)c1ccc(-c2cn[nH]c2)c2ccoc12	hiPSC survival 107.0 (no result: CRFBP-R2 block, CRFBP-R2 agonist)
O=C(Nc1ccccc1)Nc1cc(OCC(F)(F)F)cc(OCC(F)(F)F)c1	CRFBP-R2 block 55.1 (no result: TAG inh)
CC(C)(C)C1CCc2c(sc(NC(=O)C3CC=CCC3C(=O)O)c2C#N)C1 (stereo not drawn)	CRFBP-R2 block 61.4
Clc1ccc(N=c2ssnc2Cl)cc1	SKN-1 block 92.0, CRFBP-R2 agonist 66.8
Cc1ccc2nc3c(cc(C(=O)NCc4ccco4)c(=N)n3C3CCCC3)c(=O)n2c1	none (no result: CRFBP-R2 block, CRFBP-R2 agonist, TAG inh)
C[C@@H]1CN([C@@H](C)CO)C(=O)CCCn2cc(nn2)CO[C@H]1CN(C)S(=O)(=O)c1ccc(Cl)cc1	none
C#CCOCCOCCOCCNc1nc(N2CCN(C(=O)CCCCCCCCCCNC(=O)Cn3cc(C[C@@H](C)O)nn3)CC2)nc(N2CCN(C(=O)CCCCCCCCCCNC(=O)Cn3cc(C[C@@H](C)O)nn3)CC2)n1	Cardio protect 79.9
Cc1nnc(C)n1/N=C/c1cccs1	CRFBP-R2 block 55
COc1ccc(OC)c(N(CC(=O)Nc2cccnc2)S(=O)(=O)c2ccc(C)cc2)c1	none (no result: TAG inh)
O=C(COc1ccccc1)NC1CCSC1=O (stereo not drawn)	none
O=C(/C=C\c1ccccc1)Oc1cccc2cccnc12	none
CN(C)C(=O)CN1C(=O)NC2(CCc3ccccc32)C1=O (stereo not drawn)	SKN-1 block 37.1
c1ccc2sc(NC3=NCN(C4CCCCC4)CN3)nc2c1	none (no result: TAG inh)
CCOC(=O)C1=NN(C(=O)c2ccccc2)C(O)(c2ccc(C)cc2)C1 (stereo not drawn)	CRFBP-R2 agonist 104.8
COc1ccc(NS(=O)(=O)c2cc([N+](=O)[O-])ccc2N/N=C/c2c(C)[nH]c3ccccc23)cc1	CRFBP-R2 agonist 51
Cc1cc(C(F)(F)F)c(C#N)c(SCC(=O)Nc2nc3ccccc3s2)n1	CRFBP-R2 agonist 80
Cc1c(/C=N/Nc2nc3ccccc3[nH]2)c2ccccc2n1C	TAG inh 62
COc1cc(CN2C[C@@H](CO)O[C@@H](n3cnc4c(NC5CCC5)ncnc43)C2)cc(OC)c1OC	none (no result: CRFBP-R2 block, CRFBP-R2 agonist)
COc1ccc(N(C(=O)c2ccco2)C(C(=O)NC2CCCC2)c2ccc(N3CCOCC3)cc2)c(OC)c1 (stereo not drawn)	CRFBP-R2 block 53 (no result: TAG inh)
CCOC1=C2CN(S(=O)(=O)c3ccc(C)cc3)[C@H](c3ccccc3)C[C@@H]2N(S(=O)(=O)c2ccc(Br)cc2)[C@H](c2ccccc2)C1	none (no result: CRFBP-R2 block, CRFBP-R2 agonist, TAG inh)
CNc1nc(-c2c[nH]c3ccccc23)cs1	none
COc1cc(C(=O)Nc2ccc3nc4n(c(=O)c3c2)CCCCC4)cc(OC)c1OC	none (no result: TAG inh)
COc1ccc(-n2c(O)c(/C=N/Nc3nc(C)cc(C)n3)c3ccccc3c2=O)cc1OC	Cardio protect 62
C=CCn1c(-c2ccc(N)cc2)nc2ccccc21	none
Cc1cc(C)c2nc3sc(=Cc4ccc(-c5ccccc5C(=O)O)o4)c(=O)n3c2c1	none (no result: CRFBP-R2 block, CRFBP-R2 agonist)
COc1ccc(Nc2nc(Nc3ccc(OC)cc3OC)nc(N3CCN(C)CC3)n2)c(OC)c1	Cardio protect 64 (no result: TAG inh)
CCCn1c(=O)c(C(=O)NNC(=O)c2ccccc2Cl)c(O)c2ccccc21	CRFBP-R2 agonist 66 (no result: TAG inh)
Cc1ccc(C(=O)N/C(=C\c2cn(C)c3ccccc23)C(=O)NCCN2CCOCC2)cc1	none (no result: TAG inh)
NC1=NC[C@H](Cc2ccc(O)cc2)N1CCc1cc(C(F)(F)F)cc(C(F)(F)F)c1	none
CC/C(C)=N\N=C\c1c(O)n(CC)c2cc(C3=NNC(=O)CC3)ccc12	Cardio protect 61
CC(=O)NC(c1ccco1)c1cc(F)c2cccnc2c1O (stereo not drawn)	Cardio protect 50
OCCCNc1nc(-c2ccccc2)c2cc(Br)ccc2n1	none (no result: TAG inh)
Cc1ccc(C(=O)Nc2c(-c3ccc(Cl)cc3)[nH][nH]c2=O)cc1	none (no result: CRFBP-R2 block, CRFBP-R2 agonist, TAG inh)
COC(=O)C1=C(C)N(Cc2ccccc2)C(=NCCc2ccccn2)N[C@H]1c1cccc(F)c1	SKN-1 block 37
COC(=O)[C@]12CCCCC=C1N(Cc1ccc(Cl)cc1Cl)C(=O)[C@H](CC(=O)NCCC(C)C)C2	none (no result: CRFBP-R2 block, CRFBP-R2 agonist, Cardio protect, TAG inh)
COc1cccc(-c2ccc(CN3C(C(C)C)C(=O)N(Cc4cn(CCC5OCCO5)nn4)CCS3(=O)=O)cc2)c1OC (stereo not drawn)	none (no result: CRFBP-R2 block, CRFBP-R2 agonist, TAG inh)
COC(=O)c1c(NC(=O)c2ccco2)sc2c1CCN(C(C)C)C2	CRFBP-R2 agonist 52 (no result: TAG inh)
COC(=O)c1c(NC(=O)COC(=O)c2ccc(O)cc2)sc2c1CCCCC2	none
